Measured values as given in PubChem BioAssay (NCI).
Values joined by “and” are separate entries in the source; they are usually repeats but may differ in a detail not shown here. Equal entries are not always repeated. About 79,000 compounds went through this panel and 15% of them were active in at least one assay; those are over-represented in the sample as a whole. Active and inactive are the calls of the source. Rule as the data show it: active = growth inhibition above about 70%; inactive = the rest.

Tests used:
[1] = NCI Yeast Anticancer Drug Screen. Data for the mec2-1 strain (AID 157); conditions: S. cerevisiae mec2-1 strain, stronger effect = higher value
In short: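 Readout is yeast growth inhibition, normalised to vehicle-treated controls, in the mec2-1 strain exposed to compound.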

[2] = NCI Yeast Anticancer Drug Screen. Data for the sgs1 mgt1 strain (AID 161);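 also: 0% = growth of cultures given vehicle only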; conditions: S. cerevisiae sgs1 mgt1 strain, stronger effect = higher value
In short: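 Percent growth inhibition was derived by comparing compound-exposed mutant yeast with vehicle-exposed cultures. The strain carries alterations in DNA damage repair.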

[3] = NCI Yeast Anticancer Drug Screen. Data for the cln2 rad14 strain (AID 165);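 also: 0% = growth equal to vehicle treated cultures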; conditions: S. cerevisiae cln2 rad14 strain, stronger effect = higher value
In short: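 Relative to vehicle controls, growth inhibition of compound-treated cln2 rad14 yeast was recorded.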

[4] = NCI Yeast Anticancer Drug Screen. Data for the bub3 strain (AID 167); conditions: S. cerevisiae bub3 mutant strain, stronger effect = higher value
In short: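 Growth of a checkpoint-deficient yeast mutant is measured after compound exposure. Values represent inhibition relative to vehicle.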

[5] = NCI Yeast Anticancer Drug Screen. Data for the mlh1 rad18 strain (AID 175); conditions: S. cerevisiae mlh1 rad18 strain growth inhibition, stronger effect = higher value
In short: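 Test agents were incubated with a yeast strain of defined genotype (DNA damage repair defect). Inhibition of growth was derived by comparison with vehicle-exposed cultures.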

[6] = NCI Yeast Anticancer Drug Screen. Data for the rad50 strain (AID 155);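 also: 0% = growth of vehicle-only cultures of the same strain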; conditions: S. cerevisiae rad50 strain growth inhibition; at 50.0 µM; stronger effect = higher value
In short: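 Compounds were tested on a yeast strain with an engineered DNA damage repair alteration; the reported value is growth inhibition normalised to vehicle treatment.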

[7] = at 5.0 µM (retest, dose inferred, filed as 0.5)
[8] = at 50.0 µM (retest, dose inferred, filed as 5.0)

COc1ccc(C(=O)Cc2c(C(=O)c3ccccc3)c3ccccc3n2C(=O)c2ccccc2)cc1
growth inhibition ([1]; at 50.0 µM): -18.5% (inactive) | growth inhibition ([2]; at 50.0 µM): -9.5% (inactive) | growth inhibition ([3]; at 50.0 µM): -57.6% (inactive) | growth inhibition ([4]; at 50.0 µM): -23.4% (inactive) | growth inhibition ([5]; at 50.0 µM): 5.75% (inactive)

Cc1cccc(C)c1N=C(N)N[N+](=O)[O-]
growth inhibition [1, 7]: 53% (inactive) | growth inhibition [1, 8]: 97% (active) | growth inhibition ([1]; at 50.0 µM): 90.3% (active) | growth inhibition [2, 7]: 90% (active) | growth inhibition [2, 8]: 98% (active) | growth inhibition [3, 7]: 57% (inactive) | growth inhibition [3, 8]: 98% (active) | growth inhibition [4, 7]: 27% (inactive) | growth inhibition [4, 8]: 97% (active) | growth inhibition [5, 7]: 33% (inactive) | growth inhibition [5, 8]: 99% (active) | growth inhibition ([5]; at 50.0 µM): 88% (active)

C1CC[N-]CC1.C1CC[N-]CC1.N#C[S-].N#C[S-].[Cd]
growth inhibition [1, 7]: 18% (inactive) | growth inhibition [1, 8]: 69% (inactive) | growth inhibition [2, 7]: 15% (inactive) | growth inhibition [2, 8]: 81% (active) | growth inhibition [3, 7]: 11% (inactive) | growth inhibition [3, 8]: 57% (inactive) | growth inhibition [5, 7]: -4% (inactive) | growth inhibition [5, 8]: 66% (inactive)

NC(=O)C1(Cl)CCCCC1
growth inhibition [6]: -11.8% (inactive) | growth inhibition ([2]; at 50.0 µM): -20.8% (inactive) | growth inhibition ([3]; at 50.0 µM): -11.2% (inactive) | growth inhibition ([4]; at 50.0 µM): -6.1% (inactive) | growth inhibition ([5]; at 50.0 µM): -6.25% (inactive)

COc1cccc(OC)c1CCN
growth inhibition ([1]; at 50.0 µM): -5.3% (inactive) | growth inhibition ([2]; at 50.0 µM): -11.4% (inactive) | growth inhibition ([3]; at 50.0 µM): -1.1% (inactive) | growth inhibition ([4]; at 50.0 µM): -24.8% (inactive) | growth inhibition ([5]; at 50.0 µM): -36% (inactive)

CC(C(=O)O)C(Br)C(=O)O (stereo not given)
growth inhibition [6]: -9% (inactive) | growth inhibition ([2]; at 50.0 µM): 1.7% (inactive) | growth inhibition ([3]; at 50.0 µM): 3.55% (inactive) | growth inhibition ([4]; at 50.0 µM): 5.85% (inactive) | growth inhibition ([5]; at 50.0 µM): 9.7% (inactive)

N#CS.[Ag]
growth inhibition [1, 7]: 10% (inactive) | growth inhibition [1, 8]: 98% (active) | growth inhibition ([1]; at 50.0 µM): 91.7% (active) | growth inhibition [2, 7]: 15% (inactive) | growth inhibition [2, 8]: 98% (active) | growth inhibition ([2]; at 50.0 µM): 75.2% (active) | growth inhibition [3, 7]: 27% (inactive) | growth inhibition [3, 8]: 98% (active) | growth inhibition ([3]; at 50.0 µM): 32.7% (inactive) | growth inhibition [4, 7]: 25% (inactive) | growth inhibition [4, 8]: 98% (active) | growth inhibition ([4]; at 50.0 µM): 89.5% (active) | growth inhibition [5, 7]: -1% (inactive) | growth inhibition [5, 8]: 97% (active) | growth inhibition ([5]; at 50.0 µM): 89% (active)

CCC(C)C1(CCc2ccccc2)C(=O)NC(=O)NC1=O (stereo not given)
growth inhibition [6]: -2.8% (inactive) | growth inhibition ([2]; at 50.0 µM): 3.55% (inactive) | growth inhibition ([3]; at 50.0 µM): -31.3% (inactive) | growth inhibition ([4]; at 50.0 µM): 10.4% (inactive) | growth inhibition ([5]; at 50.0 µM): -0.65% (inactive)

CCOC(=O)C1(C#N)C(C#N)(C#N)C12CCCCC2 (stereo not given) (tested in a mixture with another compound)
growth inhibition [6]: 36.5% (inactive) | growth inhibition ([2]; at 50.0 µM): 56% (inactive) | growth inhibition ([3]; at 50.0 µM): 4.9% (inactive) | growth inhibition ([4]; at 50.0 µM): 33.8% (inactive) | growth inhibition ([5]; at 50.0 µM): 23.2% (inactive)

Cn1cnc([N+](=O)[O-])c1C(=O)O
growth inhibition [6]: 7.9% (inactive) | growth inhibition ([2]; at 50.0 µM): 20.4% (inactive) | growth inhibition ([3]; at 50.0 µM): -13.2% (inactive) | growth inhibition ([4]; at 50.0 µM): -17.9% (inactive) | growth inhibition ([5]; at 50.0 µM): 6.55% (inactive)

CCOC(=O)CC(=O)c1ccccc1
growth inhibition [6]: 16.9% (inactive) and -9.6% (inactive) | growth inhibition ([1]; at 50.0 µM): -17.6% (inactive) and -2% (inactive) | growth inhibition ([5]; at 50.0 µM): 14.1% (inactive) and -15.7% (inactive)

CN1CC(C(=O)NO)C=C2c3cccc4[nH]cc(c34)CC21 (stereo not given)
growth inhibition [6]: 8.8% (inactive) | growth inhibition ([2]; at 50.0 µM): 23.5% (inactive) | growth inhibition ([3]; at 50.0 µM): -3.7% (inactive) | growth inhibition ([4]; at 50.0 µM): 41.5% (inactive) | growth inhibition ([5]; at 50.0 µM): 14.4% (inactive)

[Cl][Tl]
growth inhibition [6]: -4.7% (inactive) | growth inhibition ([2]; at 50.0 µM): 9.5% (inactive) | growth inhibition ([3]; at 50.0 µM): -11.3% (inactive) | growth inhibition ([4]; at 50.0 µM): -41% (inactive) | growth inhibition ([5]; at 50.0 µM): -37.5% (inactive)

COc1cc(C2c3cc4c(cc3OC(NCCO)C2C)OCO4)cc(OC)c1O (stereo not given)
growth inhibition ([1]; at 50.0 µM): -11.5% (inactive) | growth inhibition ([2]; at 50.0 µM): -14.3% (inactive) | growth inhibition ([3]; at 50.0 µM): 9.25% (inactive) | growth inhibition ([4]; at 50.0 µM): -18.1% (inactive) | growth inhibition ([5]; at 50.0 µM): -0.65% (inactive)

COc1cc(C(c2c(O)c3ccccc3oc2=O)c2c(O)c3ccccc3oc2=O)cc(OC)c1OC
growth inhibition ([1]; at 50.0 µM): -8.15% (inactive) | growth inhibition ([2]; at 50.0 µM): -10.2% (inactive) | growth inhibition ([3]; at 50.0 µM): 0.9% (inactive) | growth inhibition ([4]; at 50.0 µM): -11.7% (inactive) | growth inhibition ([5]; at 50.0 µM): -2.85% (inactive)

C[C@]12CC[C@H](O)C[C@H]1CC[C@@H]1[C@@H]2CC[C@]2(C)[C@@H](C3=CC(=O)OC3)CC[C@]12O
growth inhibition ([1]; at 50.0 µM): 12.4% (inactive) | growth inhibition ([2]; at 50.0 µM): 5.55% (inactive) | growth inhibition ([3]; at 50.0 µM): -56.4% (inactive) | growth inhibition ([4]; at 50.0 µM): 15.3% (inactive) | growth inhibition ([5]; at 50.0 µM): 8.4% (inactive)

CC(=O)NC1C(O[C@H]2CC[C@@]3(C)C(CC[C@]4(C)C3CC=C3C5CC(C)(C)CC[C@]5(C(=O)O)CCC34C)C2(C)C)OC(CO)C(O)C1O (stereo not given in full)
growth inhibition [1, 7]: 69% (inactive) | growth inhibition [1, 8]: 99% (active) | growth inhibition ([1]; at 50.0 µM): 92.8% (active) | growth inhibition [3, 7]: 74% (active) | growth inhibition [3, 8]: 99% (active) | growth inhibition ([3]; at 50.0 µM): 91% (active) | growth inhibition [4, 7]: 77% (active) | growth inhibition [4, 8]: 98% (active) | growth inhibition ([4]; at 50.0 µM): 91.2% (active) | growth inhibition [5, 7]: 48% (inactive) | growth inhibition [5, 8]: 99% (active) | growth inhibition ([5]; at 50.0 µM): 90% (active)

CC1(C)Cc2cccc(C=C(C#N)C#N)c2O1
growth inhibition [6]: 6.9% (inactive) | growth inhibition ([2]; at 50.0 µM): 3.25% (inactive) | growth inhibition ([3]; at 50.0 µM): -63.5% (inactive) | growth inhibition ([4]; at 50.0 µM): -6.85% (inactive) | growth inhibition ([5]; at 50.0 µM): -3.25% (inactive)

CCCC1(c2ccccc2)C(=O)NCNC1=O
growth inhibition [6]: -21.8% (inactive) | growth inhibition ([2]; at 50.0 µM): -24.3% (inactive) | growth inhibition ([3]; at 50.0 µM): -12.2% (inactive) | growth inhibition ([4]; at 50.0 µM): -25.4% (inactive) | growth inhibition ([5]; at 50.0 µM): -25.1% (inactive)
